# In PubChem BioAssay (Tox21):
# Inconclusive results are not listed. Where a call stands in place of a potency, no number is given. Values without a mark were called inactive. Calls of active or inactive are those of the source. The call rests on the fitted dose curve.
# Molecular target: Thyrotropin receptor (Homo sapiens) (UniProt P16473)
# Assay: qHTS assay to identify small molecule antagonists of the thyroid stimulating hormone receptor (TSHR) signaling pathway (AID 1259385); further: nearly all actives have a fitted effect of over 20% in size
# Conditions: TSHR-HEK293 cAMP HTRF, TSH-stimulated antagonist mode; series mostly up to 92.4 µM
# Excerpt: U.S. Tox21 Program National Center for Advancing Translational Sciences [NCATS] NIH Chemical Genomics Center [NCGC] U.S. Environmental Protection Agency [EPA] National Institutes of Environmental Health Sciences [NIEHS] National Toxicology Program [NTP] U.S. Food and Drug Administration [FDA] Tox21 Assay Overview: TSHR is the receptor for thyrotropin (thyroid stimulating hormone or TSH), a member of the glycoprotein hormone family. TSH is released by the anterior pituitary gland and is the main regulator of thyroid gland growth and development. Upon binding circulating thyrotropin, a G-protein signal cascade activates adenylyl cyclase and […] cAMP concentration is increased. cAMP is a key second messenger involved extensively in cellular signal transduction pathways associated with the majority of G-protein coupled receptors (GPCRs). The activation of these GPCRs by neurotransmitters, lipids, nucleotides, peptides and hormones results in the activation or the inhibition of plasma membrane-bound adenylate cyclase through heterotrimeric G-proteins. A cell-based TSHR assay can be used to screen chemical compounds that modulate TSHR either in agonist or antagonist mode.
# Tox21 Assay Protocol Summary: TSHR-Hek293 cells were dispensed at 800 cells/4uL/well in 1536-well white plates using a Multidrop dispenser. After the assay plates were incubated at a 37C/5% CO2 incubator for 18 hrs, 23 nL of compounds dissolved in DMSO, positive controls or DMSO only was transferred to the assay plate by a pin tool, followed by 1 ul medium containing Ro20-1724. For the antagonist mode screening, 1 uL of TSH was added on the top of the cell/compound mixtures to achieve a final agonist concentration of 1.5 ng/mL. After 30 min of incubation at room temperature, 2.5 ul/well of cAMP-d2 and 2.5 ul/well of anti-cAMP-cryptate were added respectively into the assay plates using a Flying Reagent Dispenser. The plates were incubated at room temperature for 1 hr. The fluorescence intensity in the plates was measured using an Envision plate reader. Each test compound was measured at 15 concentrations and in triplicates.
# Potency means the concentration at half of the fitted maximal effect.
# Sequence of Thyrotropin receptor (Homo sapiens) (P16473 whole entry, looked up): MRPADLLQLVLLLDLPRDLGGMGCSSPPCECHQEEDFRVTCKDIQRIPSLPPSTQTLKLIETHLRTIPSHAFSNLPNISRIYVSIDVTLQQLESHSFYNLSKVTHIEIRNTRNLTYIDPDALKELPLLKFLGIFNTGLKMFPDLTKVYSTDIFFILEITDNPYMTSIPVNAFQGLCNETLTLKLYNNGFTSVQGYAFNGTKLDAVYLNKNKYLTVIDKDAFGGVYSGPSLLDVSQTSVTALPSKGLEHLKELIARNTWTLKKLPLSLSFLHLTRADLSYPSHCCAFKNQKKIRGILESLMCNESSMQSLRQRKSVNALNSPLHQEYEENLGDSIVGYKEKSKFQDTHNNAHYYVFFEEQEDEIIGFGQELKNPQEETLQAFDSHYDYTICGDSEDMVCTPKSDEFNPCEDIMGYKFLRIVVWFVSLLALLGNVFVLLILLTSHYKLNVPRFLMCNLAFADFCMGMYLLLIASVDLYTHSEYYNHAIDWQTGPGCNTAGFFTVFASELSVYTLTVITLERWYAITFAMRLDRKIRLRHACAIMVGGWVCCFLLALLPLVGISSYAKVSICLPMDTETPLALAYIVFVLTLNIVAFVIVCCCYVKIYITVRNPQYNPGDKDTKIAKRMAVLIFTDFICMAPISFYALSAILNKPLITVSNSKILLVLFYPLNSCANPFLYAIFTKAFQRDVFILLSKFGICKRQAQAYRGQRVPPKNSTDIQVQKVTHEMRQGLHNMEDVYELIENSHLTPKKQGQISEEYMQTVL
SMILES,Potency,"activity change, negative = inhibition"
CN1CCC[C@@H]1CCO[C@](C)(c1ccccc1)c1ccc(Cl)cc1,29.8 µM (active),
O=C1CCc2cc(OCCCCc3nnnn3C3CCCCC3)ccc2N1,inactive,
OCC(F)(F)F,inactive,
CCCCOC(=O)CC,inactive,
COc1cccc(OC)c1C(=O)O,inactive,
CCCC(=O)OCCc1ccccc1,inactive,
CN(C)CCN1CCN(c2cccc(Cl)c2)C1=O,inactive,
C=C(CC)C(=O)c1ccc(OCC(=O)O)c(Cl)c1Cl,inactive,
c1ccsc1,inactive,
CN1CCN2c3ccccc3Cc3ccccc3C2C1 (stereo not given),inactive,
CN(C)Cc1ccccc1O,inactive,
O=c1[nH]c2ccccc2n1CCCN1CCN(C(c2ccccc2)c2ccccc2)CC1,inactive,
NC(=S)NC(N)=S,inactive,
OCCN1CCN(CCCN2c3ccccc3Sc3ccc(C(F)(F)F)cc32)CC1,inactive,
Cc1ccc(-c2ccccc2)cc1,inactive,
C=CC(C)(CCC=C(C)C)OC=O (stereo not given),inactive,
COc1cc(/C=C/c2ccccc2)oc(=O)c1,inactive,
C[Si](Cl)(c1ccccc1)c1ccccc1,inactive,
CCC(COC(=O)CCS)(COC(=O)CCS)COC(=O)CCS,inactive,
CCO[C@@H]1O[C@H](C(COCc2ccccc2)OCc2ccccc2)[C@H](OCc2ccccc2)[C@H]1O (stereo not given in full),inactive,

SMILES,Potency,"activity change, negative = inhibition"
OC/C=C/CO,inactive,
CC1=Nc2ccccc2C1(C)C,inactive,
C[C@H]1NCc2cc(-c3ccc4c(=O)c(C(=O)O)cn(C5CC5)c4c3OC(F)F)ccc21,,6.84% [at 19 µM]
C#C[C@]1(OC(C)=O)CC[C@H]2[C@@H]3CCC4=C[C@@H](OC(C)=O)CC[C@@H]4[C@H]3CC[C@@]21C,11.9 µM (active),
C1CCC(SSC2CCCCC2)CC1,inactive,
CCCc1ccc(OCC(=O)N2CCN(C(=O)COc3ccc(CCC)cc3OC)CC2)c(OC)c1,inactive,
COc1ccc(-c2coc3cc(O)ccc3c2=O)cc1,inactive,
O=C(O)c1cc(=O)c2ccccc2o1,inactive,
Cc1cc(C(C)(C)C)c(O)c(C)c1Cn1c(=O)n(Cc2c(C)cc(C(C)(C)C)c(O)c2C)c(=O)n(Cc2c(C)cc(C(C)(C)C)c(O)c2C)c1=O,inactive,
CC1(C)CCC[C@]2(C)[C@H]3CCO[C@]3(C)CC[C@@H]12,inactive,
Nc1ccc(Oc2ccc(Cl)cc2)cc1,inactive,
O=c1c(O)c(-c2ccc(O)cc2O)oc2cc(O)cc(O)c12,inactive,
c1ccc(C(O[C@@H]2CCCN(CCc3ccc4c(c3)OCO4)C2)c2ccccc2)cc1,inactive,
CCCCN(CCCC)CC(O)c1cc(Cl)cc2c1-c1ccc(Cl)cc1/C2=C/c1ccc(Cl)cc1 (stereo not given),inactive,
CCCCCCOC(=O)C(C)CC (stereo not given),inactive,
CCCC[P+](C)(CCCC)CCCC,inactive,
CN(C)[C@@H](CCOc1cccc2ccccc12)c1ccccc1,inactive,
Cc1cccc(C)c1NC(=O)c1ccc(N)cc1,inactive,
COc1ccc2c(c1)c(CC(=O)OC/C=C(\C)CC/C=C(\C)CCC=C(C)C)c(C)n2C(=O)c1ccc(Cl)cc1,inactive,
OC[C@H]1O[C@H](O[C@H]2O[C@H](CO)[C@@H](O)[C@H](O)[C@H]2O)[C@H](O)[C@@H](O)[C@@H]1O,inactive,
